In PubChem BioAssay AID687016 (The Scripps Research Institute Molecular Screening Center, 2013):
Screen size: about 370,000 compounds; about 2,800 (0.76%) were called active. The sample holds actives, similar compounds and a random draw of the others, so the mix is not that of the screen. Cut-off read from the data, not from the text of the source: active = inhibition above about 21%; inactive = the rest.

What follows are compounds tested against E3 ubiquitin-protein ligase UHRF1 (Homo sapiens) (UniProt Q96T88) (assay: blockers of UHRF1 binding to methyl-oligo – biochemical, TR-FRET, human UHRF1, single concentration, counter-screen for MBD2 inhibitor project, primary screen (AID 687016;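 note: UHRF1 SRA domain binding a hemimethylated CpG hairpin DNA probe; 0% = median of test compound wells and 100% = reference inhibitor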)). Conditions: UHRF1 binding to methylated oligo, at 4.4 µM, active compounds read high.
Sequence of E3 ubiquitin-protein ligase UHRF1 (Homo sapiens) (Q96T88 whole entry, looked up, the tested form may be a part): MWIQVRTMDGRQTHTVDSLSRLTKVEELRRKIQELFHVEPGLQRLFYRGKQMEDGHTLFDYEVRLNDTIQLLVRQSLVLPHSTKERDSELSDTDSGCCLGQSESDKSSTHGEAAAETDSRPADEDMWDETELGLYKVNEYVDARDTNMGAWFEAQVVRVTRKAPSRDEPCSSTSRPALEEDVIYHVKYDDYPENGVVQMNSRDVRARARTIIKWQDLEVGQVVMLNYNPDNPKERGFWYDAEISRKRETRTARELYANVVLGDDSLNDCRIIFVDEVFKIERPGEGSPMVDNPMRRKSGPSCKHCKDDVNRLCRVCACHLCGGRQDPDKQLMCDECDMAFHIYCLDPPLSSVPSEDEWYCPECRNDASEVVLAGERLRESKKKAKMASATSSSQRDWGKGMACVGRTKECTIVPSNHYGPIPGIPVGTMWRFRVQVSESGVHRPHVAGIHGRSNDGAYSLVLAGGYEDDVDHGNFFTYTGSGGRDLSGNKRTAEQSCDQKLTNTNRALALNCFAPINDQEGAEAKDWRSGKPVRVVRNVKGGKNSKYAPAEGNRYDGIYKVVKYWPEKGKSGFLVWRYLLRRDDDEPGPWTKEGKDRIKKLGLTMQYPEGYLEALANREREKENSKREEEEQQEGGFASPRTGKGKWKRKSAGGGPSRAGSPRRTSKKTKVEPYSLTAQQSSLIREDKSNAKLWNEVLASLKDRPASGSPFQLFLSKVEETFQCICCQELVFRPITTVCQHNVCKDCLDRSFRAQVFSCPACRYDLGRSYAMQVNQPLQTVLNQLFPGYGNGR

SMILES | inhibition
COc1cc(C(=S)N2CCOCC2)cc(OC)c1OC(=O)c1ccc([N+](=O)[O-])cc1[N+](=O)[O-] | 3.69% (inactive)
N#Cc1ccc(OC[C@@H](O)CN2CCC(C(O)(c3ccccc3)c3ccccc3)CC2)c(F)c1 | -0.23% (inactive)
O=C(CCNC(=O)c1ccc([N+](=O)[O-])cc1)NC1CCCCC1 | -0.33% (inactive)
CC(C)C(=O)Nc1cccc(NC(=O)c2ccc([N+](=O)[O-])cc2Cl)c1 | 23.4% (active)
C=C(C)C#CC(Cc1ccccc1)N(CC1CC1)/C(N)=N/C(=O)OCc1ccccc1 (stereo not drawn) | -3.18% (inactive)
CCCOc1ccc(Oc2c(Cl)cnn(Cc3cccc4ccccc34)c2=O)cc1 | 2.95% (inactive)
CN1C[C@]2(C=C3CCCCC3n3c(=O)n(-c4ccccc4)c(=O)n32)N=C1NC(=O)c1ccccc1 (stereo partly drawn) | -2.02% (inactive)
O=C(NCC1COc2ccccc2O1)c1ccc(NC(=O)c2cc(F)ccc2F)cc1 (stereo not drawn) | -0.34% (inactive)
COC(=O)C(C)Oc1ccc2c(-c3cccc([N+](=O)[O-])c3)cc(=O)oc2c1 (stereo not drawn) | -2.28% (inactive)
O=C1Nc2ccccc2OC1CC(=O)N1CCCCCCC1 (stereo not drawn) | -2.05% (inactive)
COC(=O)C[C@@H]1CC[C@H]2[C@@H](COc3ccc(NS(=O)(=O)CC(F)(F)F)cc3C(=O)N2C)O1 | 1.54% (inactive)
C[C@H]1[C@H](NC(=O)c2cccc(N(C)C)c2)CC[C@@]23CCCN2C(=O)CCC[C@@H]13 | 0.44% (inactive)
CC(=O)Nc1c(-c2ccc(C)cc2)nc2ccc(Cl)cn12 | -0.52% (inactive)
C=CS(=O)(=O)N(Cc1nnn(Cc2ccccc2)c1Br)[C@H](C(=O)OC)C(C)C | 3.67% (inactive)
CCOC(=O)C1(Cc2ccccc2)CCN(Cc2cn(C(C)=O)c3ccccc23)CC1 | -2.91% (inactive)
COc1c(C)cc(C(=O)C2CCCN(S(=O)(=O)c3c(C)noc3C)C2)cc1C (stereo not drawn) | 20.7% (active)
O=C(CSc1nc2ccccc2s1)N=Nc1c(O)[nH]c2ccccc12 | -3.32% (inactive)
CCC(NC(=O)C1C2C=CC3(CN(Cc4ccccc4)C(=O)C13)O2)c1ccccc1 (stereo not drawn) | 0.23% (inactive)
S=C(NCc1ccc(Cl)cc1)NC12CC3CC(CC(C3)C1)C2 | -0.38% (inactive)
O=C(Nc1ccc(N2CCN(C(=O)c3cccs3)CC2)cc1)c1cccnc1Cl | -0.07% (inactive)
COc1ccc(-c2nc3ccc(Br)cn3c2Cc2ccc(C)cc2)cc1OC | 4.35% (inactive)
Cc1sc2ncn(CC(=O)NCCN(C)C)c(=O)c2c1S(=O)(=O)N1CCC(C)CC1 | -1.58% (inactive)
CN(C)C(=O)c1cccc(-c2cnc3c(NC=O)cc(-c4ccc(C(=O)N5CCOCC5)cc4)cn23)c1 | -6.57% (inactive)
C[C@@H]1Cn2cnc(C(=O)Nc3ccc(CNC(=O)OC(C)(C)C)cc3)c2C(=O)N1 | 2.17% (inactive)
C[C@H]1CN([C@@H](C)CO)S(=O)(=O)c2ccc(Br)cc2O[C@H]1CN(C)C(=O)c1cnccn1 | -0.94% (inactive)
c1coc(CCNc2ncnc3ccc(-c4ccc5c(c4)OCO5)cc23)c1 | -3.63% (inactive)
CCOc1ccc(NC(=O)COc2ccc(S(=O)(=O)N3CCCC3)cc2)cc1 | 1.66% (inactive)

SMILES | inhibition
COc1ccc(/C=C2\CC3(OC(C)=O)CCCN2C3)cc1 (stereo not drawn) | -2.63% (inactive)
COc1cccc(Cn2cc(COC(=O)Nc3ccc(F)cc3)nn2)c1 | 0.48% (inactive)
COc1cccc(C2=CC(=O)C[C@H](c3ccc(F)cc3)C2)c1OC | -0.67% (inactive)
CCCCn1c(N)c(N(CC(C)C)C(=O)C2CSC3(C)CCC(=O)N23)c(=O)[nH]c1=O (stereo not drawn) | 28.1% (active)
O=C(Nc1nc2ccc(Cl)cc2s1)c1cc(-c2ccc(Cl)cc2)nc2ccccc12 | 1.94% (inactive)
COc1ccc(CCNc2nc(-c3cccc(NC(C)=O)c3)cs2)cc1OC | 63% (active)
CCOC(=O)C1CCN(C(=O)C(C)(C)NC(=O)Nc2ccc(F)c(F)c2)CC1 | 2.59% (inactive)
CC(c1c[nH]c2ccccc12)c1c(-c2ccccc2)n(C)c2ccccc12 (stereo not drawn) | 1.29% (inactive)
CCN(CC(=O)Nc1ccc(NC(C)=O)cc1)C(=O)C1CC(=O)N(Cc2ccc(C)cc2)C1 (stereo not drawn) | 21.3% (active)
C[N+](C)(C)CCNC(=O)c1c[nH]c2ccccc12 | 21.1% (active)
CCOC(=O)C1CCN(C(=O)C(C)(C)NC(=O)Nc2ccccc2Cl)CC1 | 0.18% (inactive)
CC1CN(CCCOc2ccccc2-c2ccccc2)CC(C)O1 (stereo not drawn) | 1.48% (inactive)
CCN(CC)C(=O)Cn1cc(S(=O)(=O)CC(=O)NCc2ccc3c(c2)OCO3)c2ccccc21 | 22.7% (active)
C=CCc1cccc2cc(C(=O)Nc3ccc(NC(C)=O)cc3)c(=O)oc12 | 28.9% (active)
Cc1cnc(C(=O)N2CCCC(C(=O)c3ccc(C(F)(F)F)cc3)C2)cn1 (stereo not drawn) | 22% (active)
O=C(NC1CCC1)c1ccc(C#Cc2cccc(F)c2)c[n+]1[O-] | -2.83% (inactive)
CCCn1c(C(Cc2ccccc2)NC(=O)COC)nc2ccccc21 (stereo not drawn) | -1.58% (inactive)
CN(C)Cc1cn(-c2ccc(-c3noc4c3C(=O)N(CC(=O)N3CCOCC3)CC4)cc2)nn1 | 2.67% (inactive)
O=C(CN1CCCCC1)NC(=O)Nc1ccccc1F | -2.79% (inactive)
Cc1cc(C)c(C#N)c(SCC(=O)NN2CC(=O)N(c3ccccc3F)CC2=O)n1 | 1.74% (inactive)
COC(=O)c1ccc2nc(-c3ccc(F)cc3)c(Cc3ccc(C)cc3)n2c1 | 22.9% (active)
CCOC(=O)/C(=N\Nc1ccccc1Cl)N(C)C1CCS(=O)(=O)C1 (stereo not drawn) | 23.3% (active)
C[C@@H](NC(=O)c1ccccc1OCC(=O)Nc1ccc(I)cc1)C(=O)N(C)Cc1ccccc1 | 0.7% (inactive)
Cc1nc(CNc2ncnc3ccc(-c4ccc5c(c4)OCO5)cc23)cs1 | -2.89% (inactive)
Cc1cccc(NC(=O)C2CCCN2S(=O)(=O)c2ccc(F)cc2)c1C (stereo not drawn) | 42.7% (active)
CCOc1ccc(-n2c(SCC(=O)Nc3cc(C)c(NC(=O)c4ccccc4)cc3OC)nnc2-c2cccc(Cl)c2)cc1 | -1.29% (inactive)
